# PubChem BioAssay AID493248 (Broad Institute, 2011)
# About 1,400 (61%) of roughly 2,300 compounds were called active. Inconclusive results (about 7%) are left out. The rule behind the calls is not given here. So high a share suggests a set chosen from earlier hits. These entries were drawn from the full list. Results with a measured potency or affinity are listed apart.
# Target: FAD-linked sulfhydryl oxidase ALR (Homo sapiens) (UniProt P55789)
# Assay: inhibitors of human ALR sulfhydryl oxidase, dose response, biochemical, H2O2 detection, luminescence, cherry-pick (AID 493248)
# Conditions: purified ALR, DTT oxidation, H2O2 HRP-luminol luminescence; at 10 µM (top of the series)
# FAD-linked sulfhydryl oxidase ALR (Homo sapiens), sequence (P55789 whole entry, looked up): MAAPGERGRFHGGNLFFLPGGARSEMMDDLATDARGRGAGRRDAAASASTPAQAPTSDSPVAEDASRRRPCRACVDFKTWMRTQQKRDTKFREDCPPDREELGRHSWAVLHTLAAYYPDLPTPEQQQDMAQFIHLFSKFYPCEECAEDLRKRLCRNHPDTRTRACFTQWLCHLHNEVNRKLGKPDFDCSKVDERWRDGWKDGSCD
row,Compound,"activity change, negative = inhibition [%]"
1,Cc1nn(C(C)C(=O)N/N=C/c2ccc(N(C)C)cc2)c(C)c1[N+](=O)[O-] (stereo not given),-45.7
2,COc1ccccc1-c1c(-c2ccc(O)cc2O)n[nH]c1C(F)(F)F,267
3,COc1cccc(Oc2cn[nH]c2-c2ccc(O)cc2O)c1,-53.3
4,Cc1cc(/C=C2\C(=N)N3N=CSC3=NC2=O)c(C)n1Cc1ccccc1,-36.4
5,Cn1nnnc1SCc1csc(Nc2ccccc2)n1,-51.7
6,CCN1C(=O)/C(=C/N(C)C)c2ccccc21,14.1
7,Cc1ccc(-c2nc(-c3ccc(Cl)cc3)sc2CC(=O)O)c(C)c1,-95.8
8,Cc1ccc(-c2sc(-c3cccnc3)nc2CC(=O)O)cc1,-3.54
9,CCCCC(=O)Nc1ccnc(-c2cccnc2)n1,34
10,CN(C)c1cccc2c(/C=N/O)ccc(N(C)C)c12,3.9
11,O=C(Cc1cccs1)N/N=C\c1ccc(O)cc1,-96.8
12,Cc1ccc(C(=O)Nc2cccc([N+](=O)[O-])c2)cc1S(=O)(=O)Nc1ccc(C(=O)O)cc1,-15
13,COc1cccc2sc(Nc3nnc(-c4ccccc4Cl)o3)nc12,-55.9
14,Cc1noc(C(=O)N2CCN(c3ccccc3)CC2)c1Cl,-27.4
15,Cc1onc(C(=O)N2CCN(c3ccccc3)CC2)c1[N+](=O)[O-],-51.4
16,c1ccc2c(c1)CC(N1CCCCC1)c1ccccc1N2 (stereo not given),-14.9
17,C=CCNC(=O)c1ccccc1S(=O)c1ccccc1C#N (stereo not given),-6.74
18,Nc1nc(CN2CCN(C(=O)c3ccco3)CC2)nc(Nc2cccc(Cl)c2)n1,-24.8
19,CN1CCN(S(=O)(=O)c2ccc(N)cc2)CC1,-29.3
20,Brc1ccc(-c2ncc3ccccn23)cc1,-33.1
21,Cc1nn(C)c(Sc2ccccc2N)c1[N+](=O)[O-],-39.9
22,O=[N+]([O-])c1ccc2c(c1)CNc1ccccc1O2,-57.2
23,O=C(O)c1ccccc1CSC1=NCCS1,-98.5
24,CC(=O)Nc1ccc(SC[C@H](CC(C)C)N2CCN(CC(C)C)CCC2=O)cc1,0.961
25,O=C(O)c1ccc(-n2c(/C=C/c3cccc([N+](=O)[O-])c3)nc3ccccc3c2=O)cc1,-30.3

row,Compound,"activity change, negative = inhibition [%]"
1,CC1CCN(CCCNC(=O)c2ccc(CSCc3cccc(Cl)c3)o2)CC1,26.9
2,COc1cccc(N2CCN(C(=O)c3cc(C)oc3C)CC2)c1,-48.7
3,O=C(c1ccc(CS(=O)(=O)c2ccc(Br)cc2)o1)N1CCCC1,43.5
4,O=C(c1ccc(CS(=O)Cc2ccccc2Cl)o1)N1CCN(c2cccc(Cl)c2)CC1 (stereo not given),45.7
5,COc1ccc(-c2coc3cc(O)ccc3c2=O)cc1O,-45.2
6,COC(=O)c1c(-c2ccc(C)cc2)csc1N,-4.41
7,COc1ccccc1C(=O)Nc1nc2nc(-c3ccccc3)cc(=O)n2[nH]1,-46.5
8,Cc1oc(-c2ccccc2)cc1C(=O)Nc1cccc(C(=O)O)c1,-45.5
9,Cc1cccc(C(=O)Nc2ccc(O)cc2)c1,-86.3
10,Cc1cc(C)nc(NS(=O)(=O)c2ccc(NC(=O)Cc3ccccc3F)cc2)n1,-98.5
11,c1ccc(CCCN2CCN(c3ccccc3)CC2)cc1,-9.66
12,Cc1nc2nc(C)c(CCC(=O)N3CCN(c4ccccc4)CC3)c(C)n2n1,-54.1
13,O=C(CCCC1=NS(=O)(=O)c2ccccc2N1)N1CCN(c2ccc(Cl)cc2)CC1,-50.1
14,COC(=O)c1ccc(NC(=O)CN2CCN(c3ccccc3)CC2)cc1,-30.3
15,Cc1nn(-c2ccccc2)c2nc(-c3ccco3)cc(C(=O)O)c12,-53.4
16,COC(=O)c1ccc(CSc2ncnc3c2nnn3-c2ccc(F)cc2)o1,-6.9
17,COC(=O)c1ccc(CSc2nc3ccc(Cl)cc3[nH]2)o1,-47.5
18,O=C1c2cc(O)c(O)cc2S(=O)(=O)C1c1ccccc1 (stereo not given),-13
19,COc1ccc(-n2cnnc2SCc2cnc(-c3ccccc3)s2)cc1,-99.2
20,Cc1nc2ccc(NC(=O)c3ccco3)cc2nc1C,-98.9
21,Oc1ccc(C2C[C@H]3CC[C@@H]2C3)cc1O (stereo not given in full),0.253
22,O=C(O)CCCN1C(=O)/C(=C\C(Cl)=C\c2ccccc2)SC1=S,-28.9
23,CN(C)c1ccc(N2CC(C)(C)C2=O)cc1,9.24
24,Cc1cccn2cc(-c3cccc(S(=O)(=O)N4CCCCC4)c3)nc12,-98.3
25,Cc1cc(C)c2ccc(N)nc2c1O,-14.6

row,Compound,"activity change, negative = inhibition [%]"
1,COc1cc(C)nc(Oc2ccc(/C=N/O)cc2)n1,-95.2
2,CCN1CCN(C(=O)Nc2ccc(Cc3ccc(NC(=O)N4CCN(CC)CC4)cc3)cc2)CC1,-18.9
3,COCc1nnc(NC(=O)c2ccc(S(=O)(=O)N3CCCc4ccccc43)cc2)o1,-34.2
4,CCCC(O)(c1ccc(OC)cc1)C(CN(C)C)c1ccccc1 (stereo not given),4.55
5,Nc1ccccc1Nc1c(F)c(F)nc(F)c1Cl,-37.7
6,Cc1ccc[n+](-c2nc([O-])sc2/C=N/Nc2ccc([N+](=O)[O-])cc2)c1,-43.9
7,O=C(CNC(=O)c1ccco1)Nc1ccc(N2CCCCCC2)cc1,-0.183
8,O=C(NCc1ccco1)C1CC(=O)N(c2ccc(O)cc2)C1 (stereo not given),-85.4
9,O=C(CN1CCN(c2ccc(O)cc2)CC1)Nc1cc(S(=O)(=O)N2CCCC2)ccc1Cl,-40.9
10,COc1cc(/C=C/c2sc3ccccc3[n+]2CCCS(=O)(=O)[O-])ccc1O,-105
11,Nc1nc(-c2ccc3c(c2)CCCC3)cs1,-97
12,COc1ccc2c(c1)c1ncn(CCc3ccccc3)c(=O)c1n2C,-0.427
13,O=c1[nH]c(=S)[nH]c2sccc12,-34.4
14,Cc1ccc(CNC(=O)c2ccc(CS(=O)Cc3ccccc3Cl)o2)cc1 (stereo not given),-1.87
15,O=c1oc2c3c4c(cc2s1)CCCN4CCC3,-13.7
16,CC(C)n1cc(C(=O)N2CCCC(N3CCN(c4cccc(Cl)c4)CC3)C2)cn1 (stereo not given),-43.2
17,Cc1ccc(N2CCN(S(=O)(=O)c3ccc4c(c3)NC(=O)C(C)C(=O)N4)CC2C)cc1 (stereo not given),-30.2
18,Cc1cccc(N2CCN(C(=O)Cn3sc4nc(C)cc(C)c4c3=O)CC2C)c1 (stereo not given),-57.4
19,O=c1oc2ccccc2cc1-c1ccc(O)cc1O,371
20,Cc1c(Cl)c(-c2n[nH]c(=S)n2CC(C)C)nn1C,-54.1
21,Cn1cc(Cl)c(-c2n[nH]c(=S)n2-c2ccc(F)cc2)n1,18.2
22,CC(C)(C)c1ccc(Oc2ccc(N)cn2)cc1,49.2
23,CC(C)(C)c1ccc(C(=O)Oc2ccccc2CCC(=O)O)cc1,-56
24,CC1CCN(C(=S)c2ccc(O)cc2)CC1,-30
25,CN(C)c1ccc(C(=O)N2CCCC2)cc1,-10.3
